Reference: PubChem BioAssay (Tox21)
Results filed as inconclusive are left out. Calls of active or inactive are those of the source. Unless noted, calls come from the whole dose curve; as a rule, active = well fitted curve in the direction sought with a large enough effect in the repeat runs; inconclusive = weak or mixed curves; inactive = no such curve, though single readings can be large; an effect the other way counts as inactive or inconclusive.

Tests used:
[1] = molecular target: Peroxisome proliferator-activated receptor gamma (Homo sapiens) (UniProt P37231); assay: qHTS assay to identify small molecule antagonists of the peroxisome proliferator-activated receptor gamma (PPARg) signaling pathway (AID 743191; calls by dose curve; note: series mostly up to about 63 µM; nearly all actives have a fitted effect of over 30% in size)
Procedure, shortened: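 GeneBLAzer PPARg UAS-bla HEK293H cells carrying a UAS-driven beta-lactamase reporter were plated at 3000 cells/well, preincubated 5 h at 37C, then given compound for 17 h at 37C; LiveBLAzer B/G FRET substrate was read after 1 h at room temperature.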

[2] = qHTS assay to identify small molecule antagonists of the peroxisome proliferator-activated receptor gamma (PPARg) signaling pathway - cell viability counter screen (AID 743194); note: nearly all actives have a fitted effect of over 55% in size
Procedure, shortened: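 PPARg-UAS-bla HEK293H cells were plated, rested 5 h at 37 C, then treated with compounds plus rosiglitazone (50 nM final) for 17 h at 37 C; viability was then read by CellTiter-Glo luminescence after 30 min at room temperature.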

[3] = qHTS assay for small molecule agonists of the antioxidant response element (ARE) signaling pathway (AID 743202; active = well fitted activation curve with a large enough effect in the signal ratio in the repeat runs, not every such curve was filed as active; the % refers to the signal ratio; note: potency is the fitted concentration of half-maximal effect)
Procedure, shortened: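 Compounds delivered in DMSO to ARE-bla HepG2 cells (2,000 cells/well, pre-incubated 5 h) and left 16 h at 37 C. LiveBLAzer B/G FRET substrate then added for 2 h at RT before fluorescence reading.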

[4] = qHTS assay for small molecule agonists of the antioxidant response element (ARE) signaling pathway - cell viability counter screen (AID 743203; calls by dose curve; note: nearly all actives have a fitted effect of over 55% in size)
Procedure, shortened: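 CellSensor ARE-bla HepG2 cells, 2,000 per well, rested 5 hrs at 37C/5% CO2, then exposed to compound in DMSO for 16 hrs; viability read as CellTiter-Glo luminescence after 30 min at room temperature, in the reporter wells.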

[5] = qHTS assay for small molecule activators of the heat shock response signaling pathway - cell viability counter screen (AID 743209); note: nearly all actives have a fitted effect of over 50% in size
Procedure, shortened: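 CellSensor HSE-bla HeLa cells, plated overnight at 37 C/5% CO2, were exposed to compounds in DMSO for 5 h at 37 C. Viability was then read in the same wells by CellTiter-Glo luminescence after 30 min at room temperature.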

[6] = qHTS assay for small molecule activators of the heat shock response signaling pathway (AID 743210; active = well fitted activation curve with a large enough effect in the signal ratio in the repeat runs, with a control signal flat, not every such curve was filed as active; the % refers to the signal ratio;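 note: HeLa cells with beta-lactamase reporter driven by heat shock elements; series mostly up to about 63 µM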)
Procedure, shortened: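 Reporter gene assay: HeLa cells stably bearing an HSE-bla construct, compound treatment 5 h at 37 C, LiveBLAzer substrate 2.5 h at RT, fluorescence intensity.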

[7] = qHTS assay to identify small molecule agonists of the peroxisome proliferator-activated receptor delta (PPARd) signaling pathway - cell viability counter screen (AID 743211); note: nearly all actives have a fitted effect of over 55% in size
Procedure, shortened: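 Viability was measured as CellTiter-Glo luminescence (30 min, room temperature) in the same wells as the beta-lactamase readout. GeneBLAzer PPARd UAS-bla HEK293H cells received compound after 5 h plating and were incubated 17 h at 37 C.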

[8] = molecular target: Peroxisome proliferator-activated receptor delta (Homo sapiens) (UniProt Q03181); assay: qHTS assay to identify small molecule agonists of the peroxisome proliferator-activated receptor delta (PPARd) signaling pathway (AID 743212; calls by dose curve)
Procedure, shortened: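 A PPARd-bla HEK293H line with beta-lactamase under an Upstream Activator Sequence is treated with compounds at 37 C. Substrate loading for 2 h at room temperature precedes the fluorescence measurement.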

[9] = qHTS assay to identify small molecule antagonists of the peroxisome proliferator-activated receptor delta (PPARd) signaling pathway - cell viability counter screen (AID 743213); note: nearly all actives have a fitted effect of over 50% in size
Procedure, shortened: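 Same-well viability: cells pre-incubated 5 h, dosed with compound plus 300 nM L165041, kept 17 h at 37 C, FRET substrate 2 h RT, then CellTiter-Glo 30 min RT and luminescence.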

[10] = molecular target: Peroxisome proliferator-activated receptor delta (Homo sapiens) (UniProt Q03181); assay: qHTS assay to identify small molecule antagonists of the peroxisome proliferator-activated receptor delta (PPARd) signaling pathway (AID 743215; active = well fitted inhibition curve with a large enough effect in the signal ratio in the repeat runs, not every such curve was filed as active; the % refers to the signal ratio;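 note: cells stimulated with agonist L165041 at 300 nM final during compound exposure; series mostly up to about 62 µM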)
Procedure, shortened: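 PPARd UAS-bla HEK293H cells were pre-incubated 5 h at 37 C, then given test compounds in DMSO plus agonist L165041 (300 nM final). After 17 h at 37 C, beta-lactamase FRET substrate was added; fluorescence read after 2 h at room temperature.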

[11] = molecular target: Bile acid receptor (Homo sapiens) (UniProt Q96RI1); assay: qHTS assay to identify small molecule antagonists of the farnesoid-X-receptor (FXR) signaling pathway (AID 743217; active = well fitted inhibition curve with a large enough effect in the signal ratio in the repeat runs, not every such curve was filed as active; the % refers to the signal ratio)
Procedure, shortened: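 FXR-UAS-bla HEK 293T cells pre-incubated 5 h at 37 °C, then exposed to compounds with chenodeoxycholic acid (50 uM final) for 16 h at 37 °C. Beta-lactamase reporter read by LiveBLAzer B/G FRET substrate fluorescence after 2 h at room temperature.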

[12] = qHTS assay to identify small molecule agonists of the farnesoid-X-receptor (FXR) signaling pathway - cell viability counter screen (AID 743218); note: nearly all actives have a fitted effect of over 45% in size
Procedure, shortened: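 FXR-UAS-bla HEK 293T cells, plated 5 h at 37 C, were exposed to compounds for 16 h at 37 C. CellTiter-Glo was then added to the same wells as the bla readout; luminescence read after 30 min at room temperature.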

[13] = molecular target: Bile acid receptor (Homo sapiens) (UniProt Q96RI1); assay: qHTS assay to identify small molecule agonists of the farnesoid-X-receptor (FXR) signaling pathway (AID 743220; active = well fitted activation curve with a large enough effect in the signal ratio in the repeat runs, not every such curve was filed as active; the % refers to the signal ratio)
Procedure, shortened: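 Beta-lactamase reporter under UAS control in GeneBLAzer FXR HEK 293T cells (5000/well) measured with LiveBLAzer FRET substrate after 2 h at room temperature. Compound exposure lasted 16 h at 37C.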

[14] = qHTS assay to identify small molecule antagonists of the farnesoid-X-receptor (FXR) signaling pathway - cell viability counter screen (AID 743221; active = well fitted cell-killing curve with a large enough effect in the repeat runs, not every such curve was filed as active; note: nearly all actives have a fitted effect of over 50% in size)
Procedure, shortened: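 Cytotoxicity counter screen run in the FXR-bla reporter wells: HEK 293T cells exposed to compound with 50 uM (final) chenodeoxycholic acid for 16 h, 37 C, then viability measured by CellTiter-Glo luminescence after 30 min, room temperature.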

[15] = molecular target: Vitamin D3 receptor (Homo sapiens) (UniProt P11473); assay: qHTS assay to identify small molecule agonists of the vitamin D receptor (VDR) signaling pathway (AID 743222; calls by dose curve)
Procedure, shortened: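 VDR-bla cells were plated 4 h at 37C/5% CO2, then exposed to compounds in DMSO for 16 h. After LiveBLAzer B/G FRET substrate addition and 2 h at room temperature, beta-lactamase reporter fluorescence was read.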

[16] = molecular target: Vitamin D3 receptor (Homo sapiens) (UniProt P11473); assay: qHTS assay to identify small molecule antagonists of the vitamin D receptor (VDR) signaling pathway (AID 743223; active = well fitted inhibition curve with a large enough effect in the signal ratio in the repeat runs, not every such curve was filed as active; the % refers to the signal ratio)
Procedure, shortened: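 Antagonist mode: compound added to VDR-bla cells alongside agonist 1alpha,25-dihydroxyvitamin D3 (3 nM final), incubation 16 h at 37C. Read-out is LiveBLAzer FRET fluorescence, 2 h at room temperature.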

[17] = molecular target: Aryl hydrocarbon receptor (Homo sapiens) (UniProt P35869); assay: qHTS assay to identify small molecule that activate the aryl hydrocarbon receptor (AhR) signaling pathway (AID 743085);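 note: HG2L7.5c1 human HepG2 liver cells with stably integrated DRE-driven firefly reporter; series mostly up to about 70 µM; nearly all actives have a fitted effect of over 15% in size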
Procedure, shortened: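 Luminescence (ONE-Glo) from a dioxin-responsive-element luciferase reporter in HG2L7.5c1 HepG2 cells after 24 hr compound exposure at 37C; viability measured by CellTiter-Fluor fluorescence beforehand.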

[18] = qHTS assay to identify small molecule that activate the aryl hydrocarbon receptor (AhR) signaling pathway - cell viability counter screen (AID 743086);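 note: HepG2 liver cells carrying the AhR DRE luciferase reporter; series mostly up to about 70 µM; nearly all actives have a fitted effect of over 45% in size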
Procedure, shortened: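 HepG2-AhR-luc (HG2L7.5c1) cells, 4000/well, were preincubated 5 h at 37C, exposed to compound in qHTS format for 24 hr at 37C, then given CellTiter-Fluor for 30 min; viability was read as fluorescence in the reporter wells.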

[19] = molecular target: Peroxisome proliferator-activated receptor gamma (Homo sapiens) (UniProt P37231); assay: qHTS assay to identify small molecule agonists of the peroxisome proliferator-activated receptor gamma (PPARg) signaling pathway (AID 743094; active = well fitted activation curve with a large enough effect in the signal ratio in the repeat runs, not every such curve was filed as active; the % refers to the signal ratio)
Procedure, shortened: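 GeneBLAzer PPARg UAS-bla HEK293H cells carrying a stably integrated beta-lactamase reporter were pre-incubated 5 h at 37C, then exposed to compounds in DMSO for 17 h at 37C; LiveBLAzer B/G FRET substrate was added for 1 h at room temperature and fluorescence read.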

Measured: Potency

Chain of Vitamin D3 receptor (Homo sapiens) (P11473 whole entry, looked up): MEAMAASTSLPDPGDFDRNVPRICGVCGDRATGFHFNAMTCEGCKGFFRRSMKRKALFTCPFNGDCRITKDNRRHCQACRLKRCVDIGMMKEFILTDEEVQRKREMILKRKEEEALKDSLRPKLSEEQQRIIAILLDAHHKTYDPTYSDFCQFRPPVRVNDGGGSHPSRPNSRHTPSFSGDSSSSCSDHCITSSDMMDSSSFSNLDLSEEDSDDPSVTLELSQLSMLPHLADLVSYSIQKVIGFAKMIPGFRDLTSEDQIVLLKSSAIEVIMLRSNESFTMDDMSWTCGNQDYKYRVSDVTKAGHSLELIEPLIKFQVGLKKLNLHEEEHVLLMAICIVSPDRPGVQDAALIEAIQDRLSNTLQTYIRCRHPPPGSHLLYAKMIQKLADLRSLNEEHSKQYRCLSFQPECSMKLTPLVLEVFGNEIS
Chain of Peroxisome proliferator-activated receptor delta (Homo sapiens) (Q03181 whole entry, looked up): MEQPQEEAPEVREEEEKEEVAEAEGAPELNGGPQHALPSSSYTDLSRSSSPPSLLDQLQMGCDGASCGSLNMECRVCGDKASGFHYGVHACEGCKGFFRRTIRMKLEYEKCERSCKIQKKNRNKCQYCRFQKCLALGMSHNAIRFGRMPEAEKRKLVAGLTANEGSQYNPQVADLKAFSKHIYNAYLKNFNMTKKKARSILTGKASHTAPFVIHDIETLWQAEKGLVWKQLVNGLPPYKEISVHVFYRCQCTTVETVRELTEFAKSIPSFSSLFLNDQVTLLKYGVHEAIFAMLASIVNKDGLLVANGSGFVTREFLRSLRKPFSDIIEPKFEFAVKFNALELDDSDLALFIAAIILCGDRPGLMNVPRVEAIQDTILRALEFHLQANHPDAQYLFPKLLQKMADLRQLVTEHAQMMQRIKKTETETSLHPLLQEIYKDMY
Chain of Bile acid receptor (Homo sapiens) (Q96RI1 whole entry, looked up): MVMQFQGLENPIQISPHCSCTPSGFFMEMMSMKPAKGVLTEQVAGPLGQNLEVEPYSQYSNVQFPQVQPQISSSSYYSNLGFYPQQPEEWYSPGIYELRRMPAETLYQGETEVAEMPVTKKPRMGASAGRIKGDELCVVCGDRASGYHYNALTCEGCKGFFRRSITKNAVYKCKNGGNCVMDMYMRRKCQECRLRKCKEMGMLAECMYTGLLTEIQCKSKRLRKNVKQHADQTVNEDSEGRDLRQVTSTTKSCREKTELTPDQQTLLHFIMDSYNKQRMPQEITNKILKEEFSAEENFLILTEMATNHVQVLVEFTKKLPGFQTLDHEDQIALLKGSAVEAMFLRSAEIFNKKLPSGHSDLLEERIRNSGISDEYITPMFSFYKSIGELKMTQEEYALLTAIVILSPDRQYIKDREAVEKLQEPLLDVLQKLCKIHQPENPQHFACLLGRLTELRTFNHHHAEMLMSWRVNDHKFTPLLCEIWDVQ
Chain of Peroxisome proliferator-activated receptor gamma (Homo sapiens) (P37231 whole entry, looked up): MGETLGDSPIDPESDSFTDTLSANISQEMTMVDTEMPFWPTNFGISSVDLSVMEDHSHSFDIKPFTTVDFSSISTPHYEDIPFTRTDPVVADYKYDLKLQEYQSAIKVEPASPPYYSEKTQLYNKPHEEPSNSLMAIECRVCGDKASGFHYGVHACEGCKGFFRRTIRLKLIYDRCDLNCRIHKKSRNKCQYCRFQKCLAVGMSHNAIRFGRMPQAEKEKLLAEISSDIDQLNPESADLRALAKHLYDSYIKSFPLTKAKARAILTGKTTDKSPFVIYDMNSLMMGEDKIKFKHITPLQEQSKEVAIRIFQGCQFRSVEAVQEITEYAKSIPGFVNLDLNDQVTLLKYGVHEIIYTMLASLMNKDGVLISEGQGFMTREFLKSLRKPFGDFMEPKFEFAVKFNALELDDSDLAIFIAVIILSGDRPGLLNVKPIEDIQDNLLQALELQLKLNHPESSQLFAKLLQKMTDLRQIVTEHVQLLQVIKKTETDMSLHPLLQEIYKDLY
Chain of Aryl hydrocarbon receptor (Homo sapiens) (P35869 whole entry, looked up): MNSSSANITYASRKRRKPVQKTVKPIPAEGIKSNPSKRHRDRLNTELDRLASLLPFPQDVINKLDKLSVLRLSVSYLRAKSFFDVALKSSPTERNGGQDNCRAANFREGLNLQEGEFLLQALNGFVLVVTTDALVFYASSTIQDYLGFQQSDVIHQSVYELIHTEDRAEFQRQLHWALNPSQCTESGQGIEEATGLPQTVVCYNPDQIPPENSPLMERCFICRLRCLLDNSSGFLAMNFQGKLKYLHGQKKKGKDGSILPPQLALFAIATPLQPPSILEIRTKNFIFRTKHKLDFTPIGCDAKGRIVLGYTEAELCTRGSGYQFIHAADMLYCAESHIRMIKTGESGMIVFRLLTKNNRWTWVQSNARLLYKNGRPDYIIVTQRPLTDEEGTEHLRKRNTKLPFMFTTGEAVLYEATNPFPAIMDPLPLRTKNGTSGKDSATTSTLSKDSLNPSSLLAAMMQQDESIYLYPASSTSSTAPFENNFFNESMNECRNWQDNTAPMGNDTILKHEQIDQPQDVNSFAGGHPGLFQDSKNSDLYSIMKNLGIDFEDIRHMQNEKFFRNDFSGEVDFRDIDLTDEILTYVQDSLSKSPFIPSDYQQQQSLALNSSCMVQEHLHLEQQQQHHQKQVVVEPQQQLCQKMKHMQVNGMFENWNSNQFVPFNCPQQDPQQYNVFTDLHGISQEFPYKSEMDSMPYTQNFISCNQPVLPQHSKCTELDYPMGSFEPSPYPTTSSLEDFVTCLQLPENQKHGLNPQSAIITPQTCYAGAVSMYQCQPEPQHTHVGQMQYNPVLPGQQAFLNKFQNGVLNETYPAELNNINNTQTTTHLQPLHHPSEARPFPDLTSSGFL

COC(=O)c1ccc(NC(C)=O)cc1OC
inactive: [1] | [2] | [3] | [4] | [5] | [6] | [7] | [8] | [9] | [10] | [11] | [12] | [13] | [14]

CO/N=C(\C(=O)O)c1csc(NC(=O)CCl)n1
inactive: [2] | [4] | [5] | [6] | [12] | [14] | [15] | [16]

Cc1ccc(O)c(C(=O)c2ccccc2)c1
inactive: [17] | [18] | [19] | [2] | [3] | [4] | [5] | [6] | [7] | [8] | [9] | [10] | [12] | [14] | [15]

Cc1nnc(C(=O)NC(C)(C)c2nc(C(=O)NCc3ccc(F)cc3)c(O)c(=O)n2C)o1
inactive: [18] | [2] | [4] | [5] | [6] | [7] | [8] | [12] | [14] | [15] | [16]

CNC(=O)c1c(I)c(NC(C)=O)c(I)c(C(=O)O)c1I
inactive: [2] | [3] | [4] | [5] | [6] | [7] | [8] | [9] | [10] | [12] | [14]

CN(C)CCc1c[nH]c2ccc(C[C@H]3COC(=O)N3)cc12
inactive: [17] | [18] | [19] | [1] | [2] | [3] | [4] | [5] | [6] | [7] | [9] | [11] | [12] | [14]

CCC(C)(C)C
inactive: [17] | [18] | [2] | [3] | [4] | [5] | [6] | [7] | [9] | [11] | [12] | [14] | [15] | [16]

N#CC1(N)CCCCC1
inactive: [17] | [18] | [19] | [1] | [2] | [4] | [5] | [6] | [7] | [9] | [12] | [14] | [15] | [16]

CCCc1ncc(C(=O)O)s1
inactive: [1] | [2] | [4] | [5] | [6] | [7] | [8] | [9] | [10] | [12] | [14] | [15] | [16]

C[C@@H]1CCC[C@H](C)N1CCCC(O)(c1ccccc1)c1ccccn1 (some centres not stated)
inactive: [1] | [2] | [3] | [4] | [5] | [6] | [8] | [12] | [14]

Clc1ccc2c(c1)Nc1ccccc1S2
active: [3] 29.8 µM
inactive: [2] | [4] | [5] | [6] | [7] | [9] | [10] | [12] | [14] | [16]

CCN(CC)CC(=O)Oc1ccc(NC(C)=O)cc1
inactive: [1] | [2] | [4] | [5] | [6] | [7] | [8] | [9] | [10] | [12] | [14] | [15]

CCOC(=O)CN1CCCC1=O
inactive: [2] | [3] | [4] | [5] | [6] | [9] | [10] | [12] | [14] | [15] | [16]

COC(=O)/C=C(\C)CCC=C(C)C
inactive: [17] | [18] | [19] | [1] | [2] | [4] | [5] | [6] | [7] | [8] | [9] | [10] | [12] | [14] | [15] | [16]

O=C1CC2(CCCC2)CC(=O)N1CCNCC1COc2ccccc2O1 (configuration not stated)
inactive: [17] | [18] | [2] | [3] | [4] | [5] | [9] | [12] | [13] | [15] | [16]

CC(=O)O[C@@H]1CC2C3CCc4cc(OC(=O)c5ccccc5)ccc4C3CCC2(C)[C@H]1OC(C)=O (some centres not stated)
inactive: [2] | [3] | [4] | [5] | [6] | [9] | [11] | [12] | [13] | [15] | [16]

CCc1ccc(CC)cc1
inactive: [17] | [18] | [19] | [1] | [4] | [5] | [6] | [9] | [12] | [14] | [15] | [16]
